Source: PubChem (National Center for Advancing Translational Sciences (NCATS))
RORg inh – qHTS for inhibitors of ROR gamma transcriptional activity; Drosophila S2 Gal4-RORgamma UAS-luciferase reporter, 20 h; AID 2551, 2010; 310,000 tested, 5.4% active; Potency, µM (doses to about 53.6 µM), without a hit: top-dose activity change, negative = inhibition, actives largely listed as inhibitors; Nuclear receptor ROR-gamma (Mus musculus), P51450; note: nearly all actives have a fitted effect of over 60% in size
Target sequence (P51450 whole entry, looked up, the tested form may be a part): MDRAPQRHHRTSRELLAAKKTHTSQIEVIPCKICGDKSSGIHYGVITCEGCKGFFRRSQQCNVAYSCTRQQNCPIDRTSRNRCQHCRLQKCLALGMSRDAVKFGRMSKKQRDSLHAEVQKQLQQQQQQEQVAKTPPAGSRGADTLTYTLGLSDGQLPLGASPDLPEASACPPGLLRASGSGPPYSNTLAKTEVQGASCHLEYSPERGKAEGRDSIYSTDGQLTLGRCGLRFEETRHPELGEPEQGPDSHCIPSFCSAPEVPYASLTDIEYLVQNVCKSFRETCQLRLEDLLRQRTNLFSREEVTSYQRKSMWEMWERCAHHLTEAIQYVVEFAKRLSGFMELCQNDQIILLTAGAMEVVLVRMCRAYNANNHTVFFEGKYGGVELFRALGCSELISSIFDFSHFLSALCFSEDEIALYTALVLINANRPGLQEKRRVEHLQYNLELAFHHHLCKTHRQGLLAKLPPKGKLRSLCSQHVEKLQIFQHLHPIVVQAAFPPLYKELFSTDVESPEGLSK
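Read-out: Photinus luciferase luminescence; inhibitors lower reporter signal. Insect Schneider cells with Gal4-ROR gamma fusion under metallothionein promoter, UAS reporter; 700 uM final copper sulfate induction, 20 hr, ambient temperature.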
KinaseGlo FLuc – Counterscreen for Luciferase (Kinase-Glo TM) Inhibition; 200,000 tested, 0.28% active; Kinase-Glo luciferase, ATP luminescence, 8 min; Luciferin 4-monooxygenase (Photuris pensylvanica), Q27757; Potency, µM (doses to about 38.3 µM), inactives show at the top dose activity change, negative = inhibition, most hits filed as inhibitors; AID 1379, 2008; note: nearly all actives have a fitted effect of over 60% in size
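Compounds were added to a substrate mix at pH 7.2 (50 mM imidazole, 10 uM ATP, within the enzyme's linear range), followed by Kinase-Glo detection reagent; luminescence was measured after 8 minutes at ambient temperature.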
VP16 counter – VP16 counterscreen qHTS for inhibitors of ROR gamma transcriptional activity; Drosophila S2 Gal4-VP16 UAS-luciferase, luminescence, 20 h; 310,000 tested, 3.5% active; Potency, µM (top dose mostly 53.6 µM), for inactives: at the highest dose activity, negative = inhibition, hits mostly inhibitors;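 note: Gal4-VP16 expression switched on by copper sulfate through the metallothionein promoter; nearly all actives have a fitted effect of over 50% in size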
* marks the source's active call; other numbers are inactive results; ? = inconclusive; · = not tested or not shown; [ ] = remark or other dose. Most compounds without a hit are left out; they make up all but 6.4% or so of the library. Calls come from the whole dose curve; as a rule, active = well fitted curve in the direction sought with a large enough effect; inconclusive = small, poorly fitted or top-dose-only effect, or another doubt; inactive = no such curve, though single readings can be large; an effect the other way counts as inactive or inconclusive. % is set by controls: 0 for no effect and ±100 for the full control effect; potency is the fitted concentration of half-maximal effect.

SMILES	RORg inh	KinaseGlo FLuc	VP16 counter
CC(=O)Nc1nnc(-c2ccco2)o1	-19%	0%	6%
O=S(=O)(Nc1cc(Sc2cccc3cccnc23)c(O)c2ccccc12)c1ccccc1	1.3µM*	-1%	2.8µM*
CC1=C(C(=O)Nc2ccccc2)C(c2cccnc2)n2ncnc2N1 (centres undefined)	-1%	0%	2%
CCn1nnc(NC(=O)c2cccnc2)n1	-5%	2%	-12%
COc1ccc(CCNC(=O)C(=O)NCC2OCCN2S(=O)(=O)c2ccccc2)cc1 (centres undefined)	-11%	·	15%
CCCCCCn1c2c(c(=N)c3c1CCC3)CCC2	11µM*	-1%	11µM*
CCOC(=O)C1C(=O)NC(c2ccccc2)=NC1c1ccc(Br)cc1 (centres undefined)	43%	-1%	1%
Cc1cccc(C)c1NC(=S)N(CCN(C)C)C(C)c1ccccn1 (centres undefined)	-43%	4%	1%
O=C(CCc1nnc2ccc(N3CCC4(CC3)OCCO4)nn12)NCc1ccccc1Cl	9%	·	-2%
COc1ccc(NC(=O)CCC(=O)NCCO)cc1	7%	-3%	-3%
CCOC(=O)c1c(NC(=O)Cn2nc(C(=O)O)c3ccccc3c2=O)sc(CC)c1C	4%	2%	6%
COc1ccc(N(CC(=O)NC2CCCCC2)C(=O)CCC(=O)Nc2nc(C)cs2)cc1OC	?	·	0%
COc1cccc(NC(=O)Nc2ccc(CC(=O)O)cc2)c1	?	-2%	20µM*
O=[N+]([O-])c1cccc(/C=N/n2c(COc3ccccc3)n[nH]c2=S)c1	13µM*	5%	?
COc1cc(-c2nc(-c3ccccc3)c(-c3cccs3)[nH]2)cc(OC)c1OC	-20%	-6%	-2%
Cc1ccc(C(=O)N/N=C\c2ccc[nH]2)cc1[N+](=O)[O-]	2µM*	-1%	?
COc1ccc(NC(=O)CS(=O)(=O)c2ccc(Br)cc2)cc1	20%	·	8%
O=C(Nc1nnc(SCc2ccc(Cl)cc2)s1)C1CC(=O)N(Cc2ccccc2)C1 (centres undefined)	?	0%	-3%
O=C(NC1CCS(=O)(=O)C1)c1ccc(S(=O)(=O)N2CCCCC2)cc1 (centres undefined)	14%	1%	2%
O=C(NC1CCCCCC1)C1Cc2ccccc2CN1C(=O)c1ccco1 (centres undefined)	-2%	-1%	14%
COc1cc(NC(=O)COc2cccc(C)c2C)ccc1NC(=O)c1ccco1	-10%	·	0%
O=C1C(SCCO)=C(SCCO)C(=O)c2ccccc21	0.63µM*	-10%	0.79µM*
CN=c1scc(-c2ccccc2F)n1/N=C/c1ccc[nH]1	0.022µM*	11µM*	0.63µM*
COc1ccc(C(=O)N/N=C/c2ccc(OC)c(COc3ccc(F)cc3F)c2)cc1	13µM*	·	?
COc1cc(NC(=S)N(C)C)c(OC)cc1Cl	-5%	·	-6%
SMILES	RORg inh	KinaseGlo FLuc	VP16 counter
CCCN(CCC)C(=S)NC1CC2C=CC1C2 (centres undefined)	?	·	-16%
CCN(CC)S(=O)(=O)c1ccc(/C=C/C(=O)OCC(=O)N(C)C)cc1	11%	-2%	-8%
COc1ccc(-c2nc3cnc(N4CCOCC4)nc3n(-c3ccccc3)c2=O)cc1	-19%	·	-11%
CC(C)N1C(=O)N(c2cccc(Cl)c2)C(C)(O)CC1(C)C (centres undefined)	7.9µM*	·	-3%
CCN(CC)S(=O)(=O)c1ccc(C(=O)NNc2nc(-c3ccccc3)c3cc(Br)ccc3n2)cc1	20µM*	-2%	?
C/C(=N\Nc1nc2ccccc2[nH]1)c1ccc(Cl)s1	2.2µM*	-1%	2.8µM*
CCCCCCCCCCCCOCCOCCOCCOCCO	?	-3%[39.9 µM]	-9%
COc1ccc(C(=O)NC(=S)NCc2ccco2)cc1OC	18µM*	1%	16%[0.365 µM]
COCC(C)NC(=O)CSc1ncnc2sc(-c3ccccc3)cc12 (centres undefined)	-34%	·	-5%
Cc1cc(N2CCCC2)ccc1NC(=O)COc1cccc(C(F)(F)F)c1	11µM*	·	?
Cc1ccc(NC(=O)Nn2cnnc2)cc1Cl	0%	·	18%
COc1cccc(-n2nnnc2SCC(=O)N2CCCc3ccccc32)c1	20µM*	-1%	?
CCOC(=O)CNC(=O)CCc1nnc2ccc(N3CCC(C)CC3)nn12	14%	·	6%
CC(/C=C/C=C/c1ccccc1)=N/NC(=O)c1ccc2c(c1)OCCO2	-19%	·	8%
COc1ccc(C(=O)N2CCC(C(=O)N3CCN(Cc4ccccc4)CC3)CC2)cc1	0%	·	2%
COc1ccc(CNc2ccc3c(c2)ncn3-c2ccccc2OC)cc1	18µM*	0%	?
CCn1cc(C(=O)Nc2sc(C)c(C)c2C(=O)OC)cn1	17%	-1%	-15%
Cc1ccccc1-n1nnnc1Sc1nnnn1-c1ccccc1	?	-2%	?
COc1ccc(-c2n[nH]c(=S)n2-c2ccccc2C)cc1	5.6µM*	·	6.3µM*
COc1ccc(/C(C)=N/OC/C(O)=C(\C#N)c2nc3ccccc3[nH]2)cc1OC	10µM*	-3%	-9%
O=C(Nc1ccccc1)N1CC[C@@]2(CCCN(C(=O)c3cnccn3)C2)C1	-4%	-1%	-17%
Cc1ccc(NC(=S)Nc2ccccn2)cc1C	0.71µM*	·	3.2µM*
C=C1C2CC[C@]3(CCC4[C@@]5(C)CCC[C@@]4(CN(CCO)C5)[C@@H]3C2)[C@@H]1O (some centres undefined)	16%	2%	-11%
CSc1cc(-c2ccc(Cl)cc2)c(C(=O)NC(C)C)s1	12%	-7%	-6%
CC(C)(C)NC(=O)CN(C(=O)CS(=O)CC(=O)Nc1ccc(F)cc1)c1ccc2c(c1)OCCO2 (centres undefined)	-11%	-6%	-25%
SMILES	RORg inh	KinaseGlo FLuc	VP16 counter
Cc1ccc(C#CC[N+]2(C)CCCCC2)cc1	28%	·	3%
O=C1NC2(CCCCC2)C(=O)N1Cc1ccc([N+](=O)[O-])cc1	15%	0%	-15%
O=C(Nc1ccnn1C1CCN(C(=O)c2cnsn2)CC1)c1cccc(F)c1	9%	·	-6%
O=C(COc1ccc(Br)cc1)N/N=C1/SCC(=O)N1Cc1ccccc1	?	0%	-6%
O=C(CCc1ccccc1)NCc1ccccn1	-19%	-5%	-5%
COc1ccc(NC(=S)NCC(c2ccco2)N2CCCC2)cc1 (centres undefined)	?	12%	-6%
CCCCC/C=C\C/C=C\CCCCCCCC(=O)O[C@@H](CO)COC(=O)CCCCCCCCCCCCCCCCC	2%	·	10%
CC1(C)C(=O)OC(c2ccc([N+](=O)[O-])cc2)C(C)(C)C1=O (centres undefined)	16%	·	1%
C/C(=N\NC(=O)c1c[nH]c2ccccc12)c1ccccn1	3.5µM*	-7%	?
CC(C)OC(=S)N/C(=N\S(=O)(=O)c1ccccc1)c1ccccc1	0.45µM*	2%	22%[0.365 µM]
COc1cccc(-c2nc(-c3ccccn3)no2)c1OC	0%	-2%	0%
Cc1ccc(OCCSCc2nc3ccccc3[nH]2)cc1	-31%	-5%	?
CC(C)(C)NS(=O)(=O)c1ccc(NC(=S)NC(=O)C2CCC2)cc1	18µM*	·	-16%
O=c1oc2ccccc2c2c1nnn2CCO	9%	1%	5%
O=C(CCC(=O)Nc1cc(C(F)(F)F)ccc1Cl)N/N=C\c1cc([N+](=O)[O-])ccc1O	2.5µM*	·	8.9µM*
